# Shown are actives, neighbours in structure and some others; about 4.8% of the full set was active somewhere.
# hgDAF12 agonist = activates the H. glycines DAF-12 receptor ligand-binding domain | AID 687014 | 1.8% of 370,000 active | activation, % at 6.8 µM | HEK293 GAL4-hgDAF12 UAS-luciferase reporter, agonist luminescence; normalized to butyrate control;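 active = activation above a cutoff set at the mean of all screened compounds plus 3 SD, cut at about 10% in these data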;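 also: 0% = DMSO wells and 100% = sodium butyrate wells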
# SMARCA2 activ = SMARCA2 function activation, primary screen | activation, % at 9.1 µM | AID 652017 | 1% of 370,000 active | MG213 cells, MMTV-luciferase reporter, dexamethasone, overnight; in the data active = activation above about 7.8%;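 also: 0% = vehicle wells and 100% = reference activator wells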
# DAX1 inh-1 = inhibits human nuclear receptor DAX1; P51843; HEK293 Gal4-DAX1 luciferase reporter, luminescence; inhibition, % at 6.75 µM; 0.99% of 340,000 active;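 active = inhibition above the mean over all tested compounds plus 3 SD, cut at about 4.2% in these data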;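 also: 0% = DAX1-transfected cells with DMSO and 100% = empty-vector control cells with DMSO; inhibition shows as a rise in luminescence from relieved DAX1 repression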
# Target sequence (P51843 207-470 limits assumed): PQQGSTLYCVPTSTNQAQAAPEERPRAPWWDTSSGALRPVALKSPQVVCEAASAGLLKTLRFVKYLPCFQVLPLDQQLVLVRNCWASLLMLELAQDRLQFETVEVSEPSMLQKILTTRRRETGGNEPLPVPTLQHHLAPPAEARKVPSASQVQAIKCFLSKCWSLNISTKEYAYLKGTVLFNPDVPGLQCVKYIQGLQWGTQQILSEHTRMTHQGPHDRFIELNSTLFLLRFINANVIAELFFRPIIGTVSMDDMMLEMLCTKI
# hcDAF-12 act = activators of H. contortus DAF-12 nuclear receptor; HEK293 hcDAF-12 lit1-tk-luc reporter, luminescence; 0% DMSO, 100% Δ7-dafachronic acid; 1.4% of 370,000 active; activation, % at 6.8 µM;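 active = activation above the mean of all tested compounds plus 3 SD, cut at about 5.5% in these data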;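 also: 100% = response to 3 µM Δ7-dafachronic acid high control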
# ssDAF-12 act = activators of S. stercoralis DAF-12 nuclear receptor; 1% of 370,000 active; HEK293 ssDAF-12/GRIP1 lit1-tk-luc reporter, luminescence; % of 3 µM dafachronic acid response; activation, % at 6.8 µM;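 active = activation above the mean over all tested compounds plus 3 SD, cut at about 0.9% in these data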;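 also: 0% = DMSO-only wells and 100% = 3 µM delta7-dafachronic acid wells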
# DAX1 inh-2 = inhibitors of DAX1 repression of SF-1 activated StAR promoter; HEK293T StAR-luciferase reporter, SF-1/DAX-1 repression relief; inhibition, % at 6.8 µM; 1.1% of 370,000 active; AID 652010;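 active = inhibition above the mean over all tested compounds plus 3 SD, cut at about 3.6% in these data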;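 also: 0% = DAX-1 cells with DMSO and 100% = cells lacking DAX-1 with DMSO; higher inhibition means more luminescence from relief of DAX-1 repression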
# hgDAF12 ag = confirmation of H. glycines DAF-12 agonists; shares compounds with hgDAF12 agonist; HEK293 GAL4-hgDAF12 luciferase reporter, agonist mode; percent of butyrate response; activation, % at 6.8 µM; 80% of 3,300 active; AID 743050;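 active = mean activation over triplicate wells above the hit cutoff derived from the earlier primary screen, cut at about 11% in these data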;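 also: 0% = DMSO low control and 100% = 2 mM sodium butyrate high control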
# LXR ag 2 = counter-screen for DAF-12 agonists: agonists of human LXR-beta; activation, % at 6.8 µM; shares compounds with hgDAF12 agonist; HEK293 Gal4-LXR luciferase reporter, 24 h; AID 743051; 3,300 tested, under 10 active;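 active = mean activation of the triplicate above a set limit carried over from the primary screen, none filed active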
# Target sequence (P55055 whole entry, looked up, the tested form may be a part): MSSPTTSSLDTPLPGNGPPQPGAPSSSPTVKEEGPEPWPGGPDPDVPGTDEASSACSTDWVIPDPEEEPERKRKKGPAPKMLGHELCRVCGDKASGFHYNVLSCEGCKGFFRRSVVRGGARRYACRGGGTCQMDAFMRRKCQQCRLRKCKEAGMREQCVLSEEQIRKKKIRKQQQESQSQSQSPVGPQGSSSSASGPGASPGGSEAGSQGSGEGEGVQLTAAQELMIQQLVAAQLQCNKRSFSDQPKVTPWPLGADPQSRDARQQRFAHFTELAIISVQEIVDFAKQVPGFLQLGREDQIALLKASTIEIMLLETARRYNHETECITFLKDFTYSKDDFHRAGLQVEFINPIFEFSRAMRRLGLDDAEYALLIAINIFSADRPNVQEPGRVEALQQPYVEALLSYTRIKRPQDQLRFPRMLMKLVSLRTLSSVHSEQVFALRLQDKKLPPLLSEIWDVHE
# Numbers without * were called inactive; nt = no result shown.
SMILES,hgDAF12 agonist,SMARCA2 activ,DAX1 inh-1,hcDAF-12 act,ssDAF-12 act,DAX1 inh-2,hgDAF12 ag,LXR ag 2
CCS(=O)(=O)N1Cc2ccccc2CC1C(=O)Nc1cccc(OC)c1 (configuration not stated),13.6*,4.6,0.8,2.6,0.1,-0.2,4.5,0.0
CC(=O)c1cccc(NC(=O)c2ccc(-c3ccccc3[N+](=O)[O-])o2)c1,14.5*,2.0,2.3,0.8,-0.5,2.5,12.6*,0.6
C(=C\c1ccccc1)/C=N/Nc1nc2ccccc2[nH]1,15.2*,5.1,-0.6,3.2,-0.2,1.0,16.8*,0.7
Cc1occc1C(=O)N/N=C/c1ccc2c(c1)OCO2,15.7*,1.6,-0.7,5.7*,0.2,3.5,21.4*,0.9
CSCC(=O)Nc1nc(-c2ccc3c(c2)OCCO3)cs1,16.6*,4.7,3.6,2.1,0.1,3.5,14.3*,0.6
Cc1ccc(NC(=O)c2[nH]cnc2C(=O)NN)cc1,13.2*,-0.3,0.7,0.0,-0.9,0.9,2.5,0.1
CCOC(=O)C1CCN(C(=O)C(C)(C)NC(=O)Nc2ccc(C(F)(F)F)cc2Cl)CC1,-1.4,nt,nt,-0.6,-1.6,nt,nt,nt
Cc1cccc(NC(=O)c2sc3nc(N)c(C#N)cc3c2N)c1,20.6*,3.0,0.1,-0.5,0.4,2.7,9.5,0.5
COc1ccc(NC(=O)O/N=C/c2ccc(N(C)C)cc2)cc1,6.9,7.1,0.1,-0.1,-0.2,1.2,nt,nt
CN1CC(=O)N2[C@H](c3ccc4c(c3)OCO4)c3[nH]c4ccccc4c3C[C@@H]2C1=O,49.0*,-1.4,-0.5,-0.9,-1.3,-0.7,0.6,-0.1
CCOc1ccc(CC(=O)C2C(=O)CCCC2=O)cc1OCC,nt,nt,0.0,nt,nt,nt,nt,nt
Cc1ccc(NC(=O)c2ccc3nsnc3c2)c(Cl)c1,14.0*,5.5,2.6,5.8*,1.1*,1.7,15.3*,0.8
COc1ccc(NC(=O)NNC(=O)CCn2nc(C)c([N+](=O)[O-])c2C)cc1OC,0.0,-2.3,nt,-0.2,-0.3,1.0,nt,nt
Cc1ccc(-c2nc3ccccc3s2)cc1NC(=S)NC(=O)c1cccc2ccccc12,16.6*,4.0,4.4*,6.0*,0.4,3.1,12.1*,0.9
O=C(NCc1ccco1)c1cc(-c2ccc(F)cc2)on1,16.6*,4.0,2.3,1.8,-0.9,1.7,14.9*,0.3
COc1ccc(O)c(C2=Nc3ccccc3N=C(c3cccs3)C2)c1,6.8,3.1,-0.3,1.5,0.0,0.9,nt,nt
Cc1ccc(NC(=S)c2nc3ccccc3s2)cc1,-1.2,-0.6,2.3,2.0,-0.8,-0.9,nt,nt
COC(=O)[C@]12C[C@H](CC(=O)N3CCN(C(=O)C4CC4)CC3)C(=O)N(Cc3cccc4ccccc34)C1=C[C@H](C(C)(C)C)O[C@@H]2C,0.8,-3.3,nt,-0.9,-1.2,0.2,nt,nt
CCN=C1NC(c2ccc(F)cc2)C(C(=O)OC)=C(C)N1Cc1cccc(C(F)(F)F)c1 (configuration not stated),-0.9,-6.3,nt,-0.3,-0.8,1.5,nt,nt
COc1ccc(S(=O)(=O)Nc2c(C)nc3nc(C)[nH]n3c2=O)cc1,-0.6,-3.0,-0.5,1.5,0.1,0.5,nt,nt
Cc1csc(NC(=O)Nc2cccc(Cl)c2)n1,17.2*,3.7,1.1,3.6,0.2,1.7,13.7*,0.6
CCCc1ccc(-c2cc(NC(=O)CSc3nnc(N)s3)n(-c3ccccc3)n2)cc1,13.7*,5.8,1.1,5.4,-0.2,4.1*,18.5*,1.0
NC(=O)C1CCN(c2ncc(Br)s2)CC1,0.9,nt,nt,0.8,-1.3,nt,nt,nt
CCOc1ccc(-n2c(COc3ccccc3)nnc2SCC(=O)Nc2ccc3c(c2)OCCO3)cc1,-3.3,-4.1,nt,-2.7,-1.5,-0.9,nt,nt
CCCC1CCC(c2ccc(OCC)cc2)=CC1=O (configuration not stated),14.1*,0.4,3.3,0.8,-0.3,1.5,15.7*,0.8
SMILES,hgDAF12 agonist,SMARCA2 activ,DAX1 inh-1,hcDAF-12 act,ssDAF-12 act,DAX1 inh-2,hgDAF12 ag,LXR ag 2
CCCc1nc2ccc(C)cn2c1Cc1ccc(C)cc1,13.8*,-0.2,nt,4.5,-0.2,1.3,9.3,0.5
Cc1cc(/C=N/NC(=O)c2ccoc2C)cc(C)c1O,18.4*,0.4,4.8*,3.2,0.1,4.3*,13.6*,0.3
O=C(CNS(=O)(=O)c1cccs1)N1CCCCC1,-0.2,0.2,0.2,-0.4,-0.6,-0.3,nt,nt
COC(=O)C1CN(Cc2ccccc2)CCS(=O)(=O)N1Cc1ccccc1F (configuration not stated),-0.2,-2.5,nt,0.1,-1.0,0.0,nt,nt
COC(=O)C1CN(Cc2cn(Cc3ccc(C)cc3)nn2)CCS(=O)(=O)N1Cc1ccc(OC)cc1 (configuration not stated),3.4,-4.2,nt,-3.6,-1.3,-1.5,nt,nt
C#CCNc1cccc2c1S(=O)(=O)N[C@H](C)CO2,-1.5,-2.0,nt,2.7,-0.8,1.5,nt,nt
O=C(O)c1ccc(/C=C/c2nc3ccccc3c(=O)[nH]2)cc1,0.1,-2.0,2.4,0.4,-0.7,0.0,nt,nt
NC(=O)C1CCN(c2ccnc(Cl)n2)CC1,-0.7,nt,nt,-1.6,-0.6,nt,nt,nt
[O-]/[N+](=C\C=C\c1ccccc1)c1ccccc1,14.4*,2.7,3.2,3.8,0.3,1.4,13.7*,0.5
CC(CN1CCOCC1)OC(=O)COc1ccc(F)cc1 (configuration not stated),0.0,-1.1,0.6,-0.6,-0.8,0.4,nt,nt
O=C(N[C@H](Cc1ccccc1)C(=O)N1CCCN(Cc2ccccc2F)CC1)[C@H]1O[C@@H](n2ccc(=O)[nH]c2=O)[C@H](O)[C@@H]1O,6.3,-3.8,nt,1.1,0.0,-0.3,nt,nt
COc1ccc(NC(=O)c2cc3ccccc3o/c2=N\NS(=O)(=O)c2ccc(C)cc2)cc1,14.2*,6.8,1.7,6.0*,0.0,2.3,12.6*,0.7
Cc1ccnc(NC(=O)c2ccc(OCc3c(C)noc3C)cc2)c1,13.6*,5.8,0.6,0.1,-0.5,4.2*,5.5,0.4
CC(=O)Oc1ccccc1/C=C/c1ccc2ccccc2[n+]1C,13.4*,7.1,4.2,6.0*,1.9*,1.5,11.1*,0.3
CCCCOCC1CN(CCCC)S(=O)(=O)c2c(cccc2Sc2ccc(OC)c(OC)c2)O1 (configuration not stated),5.1,-1.7,nt,-1.9,-0.7,0.9,nt,nt
CC(=O)Nc1ccc(-c2ccnc3c2CC(C(=O)NCC2CC2)O3)cc1 (configuration not stated),-0.7,0.9,nt,0.4,-1.4,0.9,nt,nt

# High-throughput results deposited in PubChem by The Scripps Research Institute Molecular Screening Center.
